# Test results reported in PubChem BioAssay.
# The source made the active and inactive calls.
# Key:
# [1] = tested on: Plasmodium falciparum Sir2 (PF13_0152, Sir2A); experiment: Plasmodium falciparum Sir2A binding compounds – biochemical, small-molecule microarray, 635 nm fluorescence, primary screen (AID 1098); conditions: fluorescence 635 nm, higher = more signal;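 note: score merges spot fluorescence intensity with its signal-to-noise ratio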
# [2] = probe aDKK1 binding to arrayed compounds – biochemical, biotinylated probe, 635/667 nm fluorescence, primary screen (AID 1099); conditions: small-molecule microarray, higher = more signal;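 note: score merges 667nm spot fluorescence with signal to noise across triplicate slides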
# [3] = probe aCHRDL2 binding to arrayed compounds – biochemical, biotinylated probe, 635/667 nm fluorescence, primary screen (AID 1100); conditions: small-molecule microarray, higher = more signal
# [4] = change in splice reporter luminescence, either direction, cell-based, HEK293, spliceosome inhibition project, primary screen (AID 1101); conditions: HEK293 splicing luciferase reporter, 24 h, higher = more signal, called active from +8 up or from −8 down;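 note: HEK293 cells carrying a splicing-competent luciferase reporter gene; test concentration not given here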
# [5] = target: Fibroblast growth factor 10 (Homo sapiens) (UniProt O15520); experiment: compounds binding fibroblast growth factor 10 – biochemical, small-molecule microarray, 635 nm fluorescence, primary screen (AID 1102); conditions: FGF10 binding, fluorescence 635 nm, higher = more signal
# [6] = tested on: glycogen synthase kinase-3 (GSK3A per assay name; protocol says GSK3B); experiment: compounds binding glycogen synthase kinase-3 – biochemical, small-molecule microarray, 635 nm fluorescence, GSK3A, primary screen (AID 1103); conditions: fluorescence 635 nm, higher = more signal; note: the record names both GSK3A and GSK3B
# [7] = target: Epidermal growth factor receptor (Homo sapiens) (UniProt P00533); experiment: compounds binding epidermal growth factor receptor – biochemical, small-molecule microarray, 635 nm fluorescence, primary screen (AID 1104); conditions: EGFR binding, higher = more signal;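 note: score merges 667 nm emission intensity with spot signal to noise over triplicate slides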
# [8] = target: Follistatin-related protein 3 (Homo sapiens) (UniProt O95633); experiment: compounds binding follistatin-related protein 3 – biochemical, small-molecule microarray, 635 nm fluorescence, primary screen (AID 1105); conditions: FSTL3 binding, higher = more signal;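 note: score merges emission near 667 nm and signal to noise per printed spot across three slides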
# [9] = target: Dickkopf-related protein 1 (Homo sapiens) (UniProt O94907); experiment: small molecules binding DKK1 protein – biochemical, small-molecule microarray, 635 nm fluorescence scan, primary screen (AID 1106); conditions: higher = more signal;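 note: score merges emission near 667 nm with signal to noise over three replicate slides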
# [10] = tested on: Inhibin beta A chain (activin A); experiment: small molecules binding activin A – biochemical, small-molecule microarray, 635 nm fluorescence scan, primary screen (AID 1107); conditions: INHBA, higher = more signal;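 note: mouse activin A protein probed at 4.33 µg/mL on printed slides; score merges bound-protein fluorescence near 667 nm with spot signal-to-noise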
# [11] = tested on: Human papillomavirus type 1a protein E7 (residues 44-93); experiment: small molecules binding HPV E7 44-93 – biochemical, small-molecule microarray, residues 44-93, 635 nm fluorescence, primary screen (AID 1108); conditions: fluorescence 635 nm, higher = more signal;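 note: E7 fragment applied at 1 µg/mL in TBST for 1 h at 4 C; score combines spot fluorescence with its signal to noise ratio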
# [12] = hepatitis C replication reporter changes, two-sided – Huh7 cells, luciferase reporter, HCV replication inhibitor project, primary screen (AID 1109); conditions: Huh7 HCV replicon luciferase reporter, 48 h; higher = more signal;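 note: huh7 hepatoma cells harbouring a luciferase neomycin HCV replicon reporter; luciferase luminescence as measure of HCV replicon replication; test concentration not given here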
# [13] = target: Left-right determination factor 2 (Homo sapiens) (UniProt O00292); experiment: small molecules binding LEFTY2 protein – biochemical, small-molecule microarray, 635 nm fluorescence scan, primary screen (AID 1110); conditions: higher = more signal
# [14] = target: Calmodulin-1 (Homo sapiens) (UniProt P0DP23); experiment: small molecules binding calmodulin-1 with EGTA – biochemical, small-molecule microarray, Cy5-labelled CALM1, profiling panel (AID 1111); conditions: Cy5-CALM1 binding fluorescence, higher = more signal;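 note: labelled calmodulin applied in Tris saline Tween buffer holding calcium plus EGTA and DTT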
# [15] = target: Calmodulin-1 (Homo sapiens) (UniProt P0DP23); experiment: small molecules binding Ca-loaded calmodulin-1 – biochemical, small-molecule microarray, Cy5-labelled CALM1, plus calcium, artefact control for SMM control-protein annotation, profiling panel (AID 1112); conditions: Cy5-CALM1 binding fluorescence, higher = more signal;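 note: score merges spot fluorescence with signal to noise from triplicate slides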
# [16] = probe aWnt5a binding to arrayed compounds – biochemical, biotinylated probe, 635/667 nm fluorescence, primary screen (AID 1113); conditions: small-molecule microarray, higher = more signal;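 note: score merges 667 nm fluorescence intensity with signal-to-noise per printed feature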
# [17] = probe aShh binding to arrayed compounds – biochemical, biotinylated probe, 635/667 nm fluorescence, primary screen (AID 1114); conditions: small-molecule microarray, higher = more signal;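 note: probe is biotin-labelled aShh protein from a stem cell growth factor screen; measures binding of labelled protein to compounds printed on the slide; score merges feature fluorescence at 667 nm with signal-to-noise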
# [18] = probe aNog binding to arrayed compounds – biochemical, biotinylated probe, 635/667 nm fluorescence, primary screen (AID 1115); conditions: small-molecule microarray, higher = more signal;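 note: probe is biotinylated aNog protein used at 0.15 µg/mL for 1 h at 4 C; z-score combines 667 nm fluorescence of each spot with its signal to noise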
# [19] = target: Torsin-1A-interacting protein 1 (Homo sapiens) (UniProt Q5JTV8); experiment: compound microarray binding of lysate hLAP1 – cell lysate, small-molecule microarray, COS7 lysate, 635/667 nm fluorescence, primary screen (AID 1116); conditions: 635 nm fluorescence, higher = more signal
# [20] = target: Alpha-bungarotoxin (Bungarus multicinctus) (UniProt P60615); experiment: compounds binding labelled alpha-BTX control protein – biochemical, small-molecule microarray, Alexa647 label, 635/667 nm fluorescence, artefact control for SMM control protein annotation, profiling panel (AID 1117); conditions: alpha-BTX-A647 binding fluorescence, higher = more signal
# Alpha-bungarotoxin (Bungarus multicinctus), sequence (P60615 whole entry, looked up): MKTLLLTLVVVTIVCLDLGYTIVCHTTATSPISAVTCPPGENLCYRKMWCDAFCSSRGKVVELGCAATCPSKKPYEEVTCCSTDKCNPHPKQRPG
# Left-right determination factor 2 (Homo sapiens), sequence (O00292 whole entry, looked up): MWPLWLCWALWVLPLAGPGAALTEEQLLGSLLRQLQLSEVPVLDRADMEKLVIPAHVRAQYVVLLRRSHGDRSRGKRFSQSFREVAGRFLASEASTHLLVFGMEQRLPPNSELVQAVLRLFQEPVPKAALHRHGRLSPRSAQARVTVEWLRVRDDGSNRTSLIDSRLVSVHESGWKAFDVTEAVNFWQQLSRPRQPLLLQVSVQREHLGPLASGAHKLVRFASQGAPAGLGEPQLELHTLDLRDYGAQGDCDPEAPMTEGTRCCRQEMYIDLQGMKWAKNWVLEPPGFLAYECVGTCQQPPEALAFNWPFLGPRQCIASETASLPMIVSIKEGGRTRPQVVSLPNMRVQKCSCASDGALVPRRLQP
# Follistatin-related protein 3 (Homo sapiens), sequence (O95633 whole entry, looked up): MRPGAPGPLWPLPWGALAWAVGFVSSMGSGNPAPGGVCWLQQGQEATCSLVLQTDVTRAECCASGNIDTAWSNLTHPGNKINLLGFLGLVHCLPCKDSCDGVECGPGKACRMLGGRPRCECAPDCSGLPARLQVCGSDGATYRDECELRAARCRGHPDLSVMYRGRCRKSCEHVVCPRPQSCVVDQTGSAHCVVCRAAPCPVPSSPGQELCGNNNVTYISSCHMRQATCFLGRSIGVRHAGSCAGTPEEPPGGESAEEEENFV
# Epidermal growth factor receptor (Homo sapiens), sequence (P00533 whole entry, looked up): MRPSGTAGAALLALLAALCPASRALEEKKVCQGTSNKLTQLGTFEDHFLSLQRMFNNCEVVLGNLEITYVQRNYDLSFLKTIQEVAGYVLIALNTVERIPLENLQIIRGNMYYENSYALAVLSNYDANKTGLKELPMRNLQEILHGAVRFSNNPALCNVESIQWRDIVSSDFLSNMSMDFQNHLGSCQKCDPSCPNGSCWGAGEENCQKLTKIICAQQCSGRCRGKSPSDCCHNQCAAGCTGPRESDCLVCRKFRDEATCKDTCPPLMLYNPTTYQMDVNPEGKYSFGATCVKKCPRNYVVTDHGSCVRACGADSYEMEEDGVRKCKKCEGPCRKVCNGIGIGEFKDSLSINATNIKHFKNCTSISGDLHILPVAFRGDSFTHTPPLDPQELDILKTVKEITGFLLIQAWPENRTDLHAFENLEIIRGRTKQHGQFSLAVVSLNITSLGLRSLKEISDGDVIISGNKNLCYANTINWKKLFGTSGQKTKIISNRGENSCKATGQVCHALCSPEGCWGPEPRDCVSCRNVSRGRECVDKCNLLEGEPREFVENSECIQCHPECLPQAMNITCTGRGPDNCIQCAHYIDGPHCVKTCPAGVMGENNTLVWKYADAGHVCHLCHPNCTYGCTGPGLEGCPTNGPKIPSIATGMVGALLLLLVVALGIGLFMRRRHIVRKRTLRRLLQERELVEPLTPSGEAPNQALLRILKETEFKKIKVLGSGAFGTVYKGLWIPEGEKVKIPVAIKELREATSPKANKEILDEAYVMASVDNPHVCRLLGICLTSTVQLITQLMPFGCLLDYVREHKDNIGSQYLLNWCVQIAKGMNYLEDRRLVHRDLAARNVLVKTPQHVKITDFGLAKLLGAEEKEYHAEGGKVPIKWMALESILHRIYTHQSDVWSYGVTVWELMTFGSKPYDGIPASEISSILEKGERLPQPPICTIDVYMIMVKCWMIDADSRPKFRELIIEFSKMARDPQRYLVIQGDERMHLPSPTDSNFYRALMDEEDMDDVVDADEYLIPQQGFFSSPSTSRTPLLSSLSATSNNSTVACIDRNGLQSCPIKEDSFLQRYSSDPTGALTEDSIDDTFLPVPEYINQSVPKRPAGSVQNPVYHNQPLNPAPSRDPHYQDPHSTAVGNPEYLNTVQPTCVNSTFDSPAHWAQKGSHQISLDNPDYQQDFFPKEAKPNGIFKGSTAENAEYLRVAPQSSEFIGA
# Torsin-1A-interacting protein 1 (Homo sapiens), sequence (Q5JTV8 whole entry, looked up): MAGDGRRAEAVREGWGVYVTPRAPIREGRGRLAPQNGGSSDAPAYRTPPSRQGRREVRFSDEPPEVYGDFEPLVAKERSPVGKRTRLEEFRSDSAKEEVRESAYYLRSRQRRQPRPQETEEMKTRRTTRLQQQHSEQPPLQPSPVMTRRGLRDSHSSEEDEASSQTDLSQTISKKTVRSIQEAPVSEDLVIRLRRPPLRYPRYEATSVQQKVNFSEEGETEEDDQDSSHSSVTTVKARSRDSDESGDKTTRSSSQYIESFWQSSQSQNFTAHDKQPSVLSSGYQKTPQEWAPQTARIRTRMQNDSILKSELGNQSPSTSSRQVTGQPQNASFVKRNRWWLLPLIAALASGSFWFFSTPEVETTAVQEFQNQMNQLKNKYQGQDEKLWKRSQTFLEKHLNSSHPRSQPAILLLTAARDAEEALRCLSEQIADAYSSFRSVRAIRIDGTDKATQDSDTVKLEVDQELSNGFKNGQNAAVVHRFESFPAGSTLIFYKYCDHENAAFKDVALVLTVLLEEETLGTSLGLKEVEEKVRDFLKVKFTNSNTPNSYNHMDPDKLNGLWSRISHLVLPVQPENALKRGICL
# Fibroblast growth factor 10 (Homo sapiens), sequence (O15520 whole entry, looked up): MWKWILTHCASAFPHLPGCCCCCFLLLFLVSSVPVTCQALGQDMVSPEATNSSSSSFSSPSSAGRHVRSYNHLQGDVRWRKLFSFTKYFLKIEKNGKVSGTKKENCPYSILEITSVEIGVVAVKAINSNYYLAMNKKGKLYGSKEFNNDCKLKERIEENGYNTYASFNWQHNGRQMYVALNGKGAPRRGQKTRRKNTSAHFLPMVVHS
# Dickkopf-related protein 1 (Homo sapiens), sequence (O94907 whole entry, looked up): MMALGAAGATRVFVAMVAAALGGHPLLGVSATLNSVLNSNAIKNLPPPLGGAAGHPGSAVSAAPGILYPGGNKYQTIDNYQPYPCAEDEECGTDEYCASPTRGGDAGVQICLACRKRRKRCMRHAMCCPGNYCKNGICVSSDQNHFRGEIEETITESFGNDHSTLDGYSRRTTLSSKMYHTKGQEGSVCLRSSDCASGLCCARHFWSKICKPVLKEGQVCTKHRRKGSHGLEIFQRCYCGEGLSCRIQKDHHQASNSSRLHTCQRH
Compound,composite z-score [1],composite z-score [2],composite z-score [3],z-score [4],composite z-score [5],composite z-score [6],composite z-score [7],composite z-score [8],composite z-score [9],composite z-score [10],composite z-score [11],z-score [12],composite z-score [13],composite z-score [14],composite z-score [15],composite z-score [16],composite z-score [17],composite z-score [18],composite z-score [19],composite z-score [20]
O=C(NCC(O)CO)[C@]1(CCS(=O)(=O)c2ccccc2)N=C(c2ccc(OCCCO)cc2)O[C@@H]1c1ccccc1 (stereo not given in full),1.11,1.28,1.34,0.833 (inactive),0.305,0.516,-0.498,-0.365,-0.868,0.529,0.556,-0.326,-0.805,1.99,1.48,-0.0846,0.0756,1.12,2.69,2.41
C#C[C@H]1Oc2ccccc2S(=O)(=O)N2CCC[C@@H]12,0.578,-0.215,-0.0688,0.724 (inactive),-0.0502,0.0695,0.354,0.712,1.29,1.74,-0.137,-0.871,0.533,-0.982,-0.495,-0.169,0.0815,-0.1,0.0849,-0.288
O=C1[C@H]2C=C(Br)[C@H](C[C@@H]2OCCOCCO)[C@@]12CO2,0.146,-0.119,-0.115,0.651 (inactive),0.527,0.144,0.475,0.118,0.18,1.02,0.0617,-1.85,0.348,-0.2,-0.341,-0.0944,-0.0769,-0.303,0.0452,0.554
Cc1ccc(N2C(=O)c3ccccc3[C@](C)(C(=O)NCCN3CCOCC3)[C@@H]2c2ccc(CO)cc2)nc1,0.0614,0.0511,0.858,0.219 (inactive),-1.01,-1.73,-1.41,-1.74,-0.979,-0.472,-0.742,0.548,-1.28,-0.597,-0.583,-0.228,0.0442,-0.244,-0.869,-1.44
C=CCN1C(=O)[C@@]2(O[C@@H](CCO)[C@H]([Si](C)(C)c3ccc(OC)cc3)[C@H]2C)c2cc(NC(C)=O)ccc21,0.463,-0.155,-0.255,-1.17 (inactive),1.08,1.16,0.363,1.44,1.29,0.314,0.128,-3.7,1.45,0.793,0.509,0.0136,-0.0769,-0.234,1.14,0.71
COCCOC(=O)N1C(=O)[C@@]2(c3cc(C#CC4(O)CCCCCC4)ccc31)[C@H](c1ccc(O)cc1)N1[C@H](c3ccccc3)[C@H](c3ccccc3)OC(=O)[C@H]1[C@@H]2C(=O)N1CCc2cc(OC)c(OC)cc2C1,1.23,-0.226,0.687,-0.597 (inactive),-0.681,-0.32,-0.705,-1.15,-0.591,0.0107,-0.213,-0.302,-1.24,-0.548,-0.179,-0.145,0.0756,-0.321,0.282,-0.678
CO[C@H]1O[C@H](CO)[C@@H](OC(=O)Nc2ccc3c(c2)OCO3)[C@H](OC(=O)Nc2ccc3c(c2)OCO3)[C@H]1OC(=O)Nc1ccc2c(c1)OCO2,1.49,-0.0124,0.392,-0.295 (inactive),1.24,1.33,0.258,0.878,0.101,1.14,1.45,-0.36,0.265,1.52,-0.623,0.0037,0.503,0.961,1.21,0.477
COc1ccccc1CN1C(=O)c2ccccc2[C@](Cc2ccccc2I)(C(=O)NCc2ccccc2)[C@@H]1c1ccc(CO)cc1,0.17,0.131,0.875,0.164 (inactive),0.184,-0.0893,-0.593,-0.457,-0.341,0.9,0.0977,-0.641,-0.703,0.0656,0.556,0.037,-0.264,-0.268,-0.0999,1.05
O=C(N1CCCCC1)[C@]1(CCS(=O)(=O)c2ccccc2)N=C(c2ccc(OCCCO)cc2)O[C@@H]1c1ccccc1,1.26,1.02,1.08,0.25 (inactive),0.997,1.31,-0.0354,0.536,-0.142,1.29,0.876,-3.16,0.101,1.91,1.02,0.055,1.49,0.56,0.917,2.56
CN1C(=O)C2C=CC(C(O)c3ccc(Br)cc3)N(Nc3ccccc3)C2C1=O (stereo not given),-0.186,0.528,1.03,1.11 (inactive),-0.583,-1.21,-1.3,-1.09,-1.49,1.12,-0.0441,0.15,-1.43,-0.209,0.394,-0.124,-0.178,0.154,0.65,-0.292
O=C1NC(=O)C2C1C=CC(C(O)c1cccs1)N2Nc1ccccn1 (stereo not given),0.809,0.53,0.601,0.566 (inactive),0.797,0.182,0.727,0.292,0.283,0.538,0.348,0.755,0.451,0.0761,-0.576,-0.096,-0.214,0.0516,1.32,1.19
